The text below walks through data of PubChem BioAssay (NCATS).

Records with an inconclusive call do not appear. Where a call stands in place of a potency, no number is given. Calls of active or inactive are those of the source. Unless noted, calls come from the whole dose curve; as a rule, active = well fitted curve in the direction sought with a large enough effect; inconclusive = small, poorly fitted or top-dose-only effect, or another doubt; inactive = no such curve, though single readings can be large; an effect the other way counts as inactive or inconclusive.

Assay [1] concerns the target Calcium and integrin-binding protein 1 (Homo sapiens) (UniProt Q99828). Briefly: Primary qHTS for Identification of Calcium Integrin Binding Protein 1 (CIB1) Competitor (AID 1508620).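 Note: GST tagged CIB1 binding a fluorescein labelled alphaIIb integrin peptide tracer; top concentration of the series differs between compounds.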 Put shortly: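 CIB1-GST (1 uM final) and compound incubated 15 min at room temperature before adding FITC-alphaIIb peptide tracer (100 nM final). Competition for binding read by fluorescence polarization (ex 480, em 540) after another 15 min at room temperature.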

A short description of assay [2]: Primary qHTS for small molecule stabilizers of the endoplasmic reticulum resident proteome: Secreted ER Calcium Modulated Protein (SERCaMP) assay (AID 1508630). Put shortly:
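GLuc-SERCaMP-expressing SH-SY5Y cells, pretreated 16 h with compound, are challenged with thapsigargin to empty ER calcium stores; after 4 h, coelenterazine is added directly to the medium and luminescence is imaged.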

The target in assay [3] is Cytochrome P450 2D6 (Homo sapiens) (UniProt P10635). Briefly: Cytochrome P450 family 2 subfamily D member 6 (CYP2D6) small molecule antagonists: luciferase biochemical (cell-free) qHTS assay (AID 1645840; active = well fitted curve in the direction sought with a large enough effect in the repeat runs; an effect the other way counts as inactive or inconclusive; note: nearly all actives have a fitted effect of over 55% in size; note: potency is the fitted concentration of half-maximal effect). The method in brief: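 P450-Glo luminescent screen: recombinant CYP2D6 enzyme–proluciferin substrate mix preincubated with compound 10 min at room temperature, then NADPH regeneration added for 1 h at room temperature. Detection reagent added for 20 min; luciferin light read as relative luminescence units.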

The target of assay [4] is Cytochrome P450 2C9 (Homo sapiens) (UniProt P11712). Kind of assay: Cytochrome P450 family 2 subfamily C member 9 (CYP2C9) small molecule antagonists: luciferase biochemical (cell-free) qHTS assay (AID 1645842; active = well fitted curve in the direction sought with a large enough effect in the repeat runs; an effect the other way counts as inactive or inconclusive; note: nearly all actives have a fitted effect of over 55% in size; note: potency is the fitted concentration of half-maximal effect). Put shortly: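 Luminescence, after 20 min with luciferin detection reagent, reflected CYP2C9 turnover during a 1 h NADPH-driven reaction at 37C. Enzyme-substrate mix contained 0.4% bovine serum albumin and was preincubated with compound 10 min at room temperature.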

The nature of assay [5]: A High-Content qHTS Against Drug Library for the Identification of Small Molecules that Inhibit DYT1 Early Onset Primary Dystonia-Associated Cell Pathology (AID 1645839; calls by dose curve; note: series mostly up to about 46 µM). Put shortly:
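In this high-content image screen, delE TorsinA mislocalization in inducible Flp-In 293 cells is scored as %pathology, with cell count serving as the counterscreen. Compound exposure lasts 48 h under tetracycline induction in reduced-serum medium.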

Chain of Cytochrome P450 2D6 (Homo sapiens) (P10635 whole entry, looked up): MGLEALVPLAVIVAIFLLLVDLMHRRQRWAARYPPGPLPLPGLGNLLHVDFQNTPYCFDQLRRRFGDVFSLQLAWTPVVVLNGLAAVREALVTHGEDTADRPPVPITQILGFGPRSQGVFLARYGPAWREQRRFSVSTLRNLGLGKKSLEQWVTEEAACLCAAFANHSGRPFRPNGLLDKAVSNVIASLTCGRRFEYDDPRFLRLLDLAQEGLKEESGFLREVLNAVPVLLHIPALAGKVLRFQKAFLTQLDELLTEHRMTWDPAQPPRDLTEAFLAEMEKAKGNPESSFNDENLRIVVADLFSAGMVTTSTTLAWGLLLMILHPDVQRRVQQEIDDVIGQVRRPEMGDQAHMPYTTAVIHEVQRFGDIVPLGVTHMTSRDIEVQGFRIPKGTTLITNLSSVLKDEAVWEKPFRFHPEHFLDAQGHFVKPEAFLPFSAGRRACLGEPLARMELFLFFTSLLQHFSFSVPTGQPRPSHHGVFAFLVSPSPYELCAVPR
Chain of Calcium and integrin-binding protein 1 (Homo sapiens) (Q99828 whole entry, looked up): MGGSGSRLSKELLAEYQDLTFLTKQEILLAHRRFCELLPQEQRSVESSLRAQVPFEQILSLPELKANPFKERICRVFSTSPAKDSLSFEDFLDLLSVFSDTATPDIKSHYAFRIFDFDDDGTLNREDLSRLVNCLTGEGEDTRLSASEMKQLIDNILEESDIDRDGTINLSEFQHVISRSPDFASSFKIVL
Chain of Cytochrome P450 2C9 (Homo sapiens) (P11712 whole entry, looked up): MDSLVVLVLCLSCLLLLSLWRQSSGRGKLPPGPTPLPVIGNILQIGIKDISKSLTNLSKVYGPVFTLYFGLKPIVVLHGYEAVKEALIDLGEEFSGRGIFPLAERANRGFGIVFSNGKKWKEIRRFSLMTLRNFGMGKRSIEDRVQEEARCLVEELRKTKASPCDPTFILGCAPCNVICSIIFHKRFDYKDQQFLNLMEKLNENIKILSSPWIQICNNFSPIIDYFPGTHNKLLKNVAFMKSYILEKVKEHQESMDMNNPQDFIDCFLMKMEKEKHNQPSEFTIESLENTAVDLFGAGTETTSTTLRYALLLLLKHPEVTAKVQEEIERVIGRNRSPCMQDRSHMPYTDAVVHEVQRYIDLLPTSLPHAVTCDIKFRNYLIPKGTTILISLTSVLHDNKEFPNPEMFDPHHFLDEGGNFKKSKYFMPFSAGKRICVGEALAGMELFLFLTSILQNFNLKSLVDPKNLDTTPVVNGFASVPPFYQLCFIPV

In the case of `O=C(O)c1ccc2cc(-c3ccc(O)c(C45CC6CC(CC(C6)C4)C5)c3)ccc2c1`, the outcome in assay [1] was inactive. In addition, the Potency result in assay [2] is “inactive”.

As to `CCCCN1CCC(CNC(=O)c2c3n(c4ccccc24)CCCO3)CC1`, the result in assay [1] was inactive. Also, in assay [2], the Potency result is “inactive”.

Regarding `CC1=C(CO)C(=O)O[C@@H]([C@@H](C)[C@H]2CC[C@H]3[C@@H]4C[C@H]5O[C@]56[C@@H](O)C=CC(=O)[C@]6(C)[C@@H]4CC[C@]23C)C1`, in assay [1], the outcome was inactive. In addition, in assay [2], the Potency result is “inactive”.

On to `COc1ccc(CC2SC(=O)NC2=O)cc1C(=O)NCc1ccc(C(F)(F)F)cc1` (stereo unspecified), for which, in assay [1], the outcome was inactive. For the same compound, the Potency result in assay [2] is “inactive”.

As for `NC(=O)Nc1cc(-c2cccc(F)c2)sc1C(=O)N[C@H]1CCCNC1`, in assay [1], the result was inactive. Besides, the Potency result in assay [2] is “inactive”.

With `CCn1nnc2c(N3CCOCC3)nc(-c3ccc(NC(=O)Nc4ccc(C(=O)N5CCN(C)CC5)cc4)cc3)nc21`, the outcome in assay [1] was inactive. The Potency result in assay [2] is “inactive”.

For the compound `CC(C)(O)c1cc2nc(-c3cnc(N)nc3)nc(N3CCOCC3)c2s1`, the outcome in assay [1] was inactive. Besides, the Potency entry in assay [2] and in assay [3] was “inactive” throughout.

As for `CC[C@@H]1C(=O)N(C)c2cnc(Nc3ccc(C(=O)NC4CCN(C)CC4)cc3OC)nc2N1C1CCCC1`, the outcome in assay [1] was inactive. The Potency result in assay [2] was “inactive”.

With `Cc1ccc(C(=O)Nc2cccc(C(F)(F)F)c2)cc1-c1ccc2nc(NCCN3CCOCC3)ncc2c1`, the outcome in assay [1] was inactive. Besides, in assay [2], the Potency entry is “inactive”. For the same compound, the Potency in assay [3] was 12 µM (active); in assay [4], 1.69 µM (active).

As for `C[C@@H]1CN(CC(=O)Nc2ccc3c(c2)Cc2cccc(-c4cc(=O)cc(N5CCOCC5)o4)c2S3)C[C@H](C)O1`, the result in assay [1] was inactive. Further, in assay [2], the Potency result was “inactive”.

Consider `CCCCc1nc2cc(C=CC(=O)NO)ccc2n1CCN(CC)CC`, for which the outcome in assay [1] was inactive. The Potency result in assay [2] was “inactive”. The Potency in assay [3] is 12 µM (active).

In the case of `O=C(Cc1ccc(-c2ccc(OCCN3CCOCC3)cc2)cn1)NCc1ccccc1`, in assay [1], the result was inactive. For the same compound, the Potency result in assay [2] is “inactive”.

Consider `CNC(=O)c1nn(C)c2c1C(C)(C)Cc1cnc(Nc3ccc(N4CCN(C)CC4)cc3)nc1-2`, for which, in assay [1], the outcome was inactive. The Potency result in assay [2] and in assay [3] was “inactive” in each case. Also, in assay [4], the Potency was 21.3 µM (active).

Consider `COc1ccc(C=Cc2cc(OC)c(OC)c(OC)c2)cc1O`, for which, in assay [1], the outcome was inactive. In addition, the Potency entry in assay [2] is “inactive”.

`COc1cc(C(=O)N2CCC(N3CCN(C)CC3)CC2)ccc1Nc1ncc2c(n1)N(C)c1ccccc1C(=O)N2C`: in assay [1], the result was inactive. For the same compound, the Potency result in assay [2] and in assay [3] was “inactive” throughout.

Turning to `Clc1cccc(-c2nnnn2Cc2cccnc2)c1Cl`, the result in assay [1] was inactive. The Potency result in assay [2] and in assay [3] was “inactive” in each case.

On to `CCCCCCCCCC(=O)N[C@@H](Cc1c[nH]c2ccccc12)C(=O)N[C@H](CC(N)=O)C(=O)N[C@@H](CC(=O)O)C(=O)N[C@@H]1C(=O)NCC(=O)N[C@@H](CCCN)C(=O)N[C@@H](CC(=O)O)C(=O)N[C@H](C)C(=O)N[C@@H](CC(=O)O)C(=O)NCC(=O)N[C@H](CO)C(=O)N[C@@H]([C@@H](C)CC(=O)O)C(=O)N[C@@H](CC(=O)c2ccccc2N)C(=O)O[C@@H]1C`, for which, in assay [1], the result was inactive. Also, the Potency result in assay [2] was “inactive”.

Regarding `COc1cc2c(cc1-c1c(C)noc1C)ncc1[nH]c(=O)n([C@H](C)c3ccccn3)c12`, in assay [1], the outcome was inactive. In addition, the Potency result in assay [2] is “inactive”.

As to `Cc1ccc2nc(NC(=O)CSc3nc4c(c(=O)n3-c3ccccc3)SCC4)sc2c1`, the result in assay [1] was inactive. Besides, the Potency entry in assay [2], in assay [3] and in assay [4] was “inactive” throughout.

On to `Cc1[nH]c2ccccc2c1CCNCc1ccc(C=CC(=O)NO)cc1`, for which the outcome in assay [1] was inactive. In assay [2], the Potency entry is “inactive”.

In the case of `COCCOc1ccc2c(c1)ncn2-c1ccc2cccc(N3CCC(N)CC3)c2n1`, the outcome in assay [1] was inactive. The Potency entry in assay [2] is “inactive”.

Consider `Cc1ccc(-c2ncn(-c3ccc(Nc4nccc(-c5cccc(N6CCOCC6)c5)n4)cc3)n2)cn1`, for which the outcome in assay [1] was inactive. Besides, the Potency entry in assay [2] was “inactive”.

As for `Nc1cccc(-c2cc3c(Oc4cccc(O)c4)ncnc3[nH]2)c1`, the result in assay [1] was inactive. For the same compound, the Potency result in assay [2] was “inactive”.

Take `CC(C)Nc1cc(C(F)(F)F)cc2nc(NC(=O)c3cccnc3)nn12`: the outcome in assay [1] was inactive. The Potency entry in assay [2] and in assay [3] was “inactive” in each case.

Turning to `CCc1c2c(nc3ccc(O)cc13)-c1cc3c(c(=O)n1C2)COC(=O)[C@]3(O)CC`, the outcome in assay [1] was inactive. The Potency entry in assay [2] was “inactive”.

With `Cc1coc2c1C(=O)C(=O)c1c-2ccc2c1CCCC2(C)C`, in assay [1], the result was inactive. Also, the Potency entry in assay [2] was “inactive”. Also, the Potency in assay [3] is 23.9 µM (active).

Turning to `NC(=O)c1c(OCc2c(F)cc(Br)cc2F)nsc1NC(=O)NCCCCN1CCCC1`, in assay [1], the result was inactive. In assay [2], the Potency result is “inactive”. The Potency in assay [3] was 10.7 µM (active); in assay [4], 16.9 µM (active).

In the case of `CCc1cc2c(cc1N1CCC(N3CCOCC3)CC1)C(C)(C)c1[nH]c3cc(C#N)ccc3c1C2=O`, the outcome in assay [1] was inactive. Besides, the Potency result in assay [2] was “inactive”.

Regarding `Cc1cc(Nc2cc(NC(=O)c3c(Cl)cccc3Cl)ccn2)nc(N)n1`, the outcome in assay [1] was inactive. In assay [2], the Potency result is “inactive”.

For `O=C(O)C1(Cc2cccc(Nc3nccs3)n2)CCC(Oc2cccc(Cl)c2F)CC1` (stereo unspecified), the outcome in assay [1] was inactive. Further, the Potency result in assay [2] and in assay [3] was “inactive” throughout. Besides, the Potency in assay [4] is 7.56 µM (active).

In the case of `CC1(C)OC2=C(C(=O)c3ccccc3C2=O)[C@H](NCc2ccccc2)[C@H]1O`, in assay [1], the result was inactive. Besides, the Potency entry in assay [2] is “inactive”.

For the compound `CC(C)(C)c1cc(C(C)(C)C)c(NC(=O)c2c[nH]c3ccccc3c2=O)cc1O`, in assay [1], the result was inactive. Also, in assay [2], the Potency result is “inactive”.

Regarding `Cc1cn2c(-c3cn[nH]c3)cnc2c(Nc2ccc(C(=O)N3CCNCC3)cc2F)n1`, the outcome in assay [1] was inactive. For the same compound, the Potency entry in assay [2] was “inactive”.

For `COCCn1c2c([n+](Cc3cnccn3)c1C)C(=O)c1ccccc1C2=O`, the result in assay [1] was inactive. Besides, the Potency entry in assay [2] was “inactive”.

As for `CC(C)(C)c1cnc(CSc2cnc(NC(=O)C3CCNCC3)s2)o1`, the result in assay [1] was inactive. The Potency result in assay [2] was “inactive”. Besides, the Potency in assay [3] is 25.1 µM (active); in assay [4], 17.8 µM (active).

As for `COC(=O)Nc1ccc(-c2nc(N3CCOCC3)c3cnn(C4CCN(Cc5cccnc5)CC4)c3n2)cc1`, the outcome in assay [1] was inactive. Moreover, the Potency result in assay [2] was “inactive”.

Turning to `CC=C1NC(=O)[C@H]2CSSCCC=C[C@H](CC(=O)N[C@H](C(C)C)C(=O)N2)OC(=O)[C@H](C(C)C)NC1=O`, the result in assay [1] was inactive. The Potency result in assay [2] was “inactive”.

For the compound `COc1ccc2c(OCc3nnc4ccc(-c5ccccc5)nn34)ccnc2c1`, the outcome in assay [1] was inactive. The Potency entry in assay [2] and in assay [3] was “inactive” each time. Besides, the Potency in assay [4] was 0.756 µM (active).

Turning to `CC[C@H]1CN2CCc3cc(OC)c(OC)cc3[C@H]2C[C@@H]1C[C@@H]1NCCc2cc(OC)c(OC)cc21`, in assay [1], the result was inactive. For the same compound, in assay [2], the Potency entry was “inactive”.

For `C=CC(=O)Nc1cccc(Oc2nc(Nc3ccc(N4CCN(C)CC4)cc3OC)ncc2Cl)c1`, the outcome in assay [1] was inactive. The Potency entry in assay [2] was “inactive”. The Potency in assay [3] was 23.9 µM (active); in assay [4], 13.5 µM (active).

For `Cc1cc(Nc2cc(N3CCN(C)CC3)nc(Sc3ccc(NC(=O)C4CC4)cc3)n2)n[nH]1`, in assay [1], the result was inactive. Also, the Potency entry in assay [2] is “inactive”.

Consider `N#CCNC(=O)c1ccc(-c2ccnc(Nc3ccc(N4CCOCC4)cc3)n2)cc1`, for which the result in assay [1] was inactive. In addition, the Potency result in assay [2] is “inactive”.

Turning to `CN1CCN(c2ccc3nc(-c4c(N)c5c(F)cccc5[nH]c4=O)[nH]c3c2)CC1`, the result in assay [1] was inactive. In addition, the Potency entry in assay [2] is “inactive”.

For `Cc1nc2ccc(CN(C)c3ccc(C(=O)N[C@@H](CCC(=O)O)C(=O)O)s3)cc2c(=O)[nH]1`, the result in assay [1] was inactive. The Potency result in assay [2], in assay [5], in assay [3] and in assay [4] was “inactive” in each case.

Take `CC(C)c1cc(-c2n[nH]c(=O)n2-c2ccc3c(ccn3C)c2)c(O)cc1O`: the outcome in assay [1] was inactive. Further, in assay [2], the Potency entry is “inactive”. The Potency in assay [4] was 1.69 µM (active).
